Assay results published in PubChem BioAssay (Tox21).
Records with an inconclusive call do not appear. Values without a mark were called inactive. Calls of active or inactive are those of the source. The call rests on the fitted dose curve.

target: Muscarinic acetylcholine receptor M1 (Homo sapiens) (UniProt P11229); assay: Cholinergic receptor muscarinic 1 (CHRM1) small molecule antagonists, cell-based qHTS assay (AID 1963588); conditions: CHRM1-CHO antagonist mode, calcium flux fluorescence; series mostly up to 61.5 µM; activity, negative = inhibition: at the top concentration; further: nearly all actives have a fitted effect of over 40% in size
Text: National Center for Advancing Translational Sciences [NCATS]
Division of Preclinical Innovation [DPI]
U.S. Environmental Protection Agency [EPA]
National Institutes of Environmental Health Sciences [NIEHS]
National Toxicology Program [NTP]
U.S. Food and Drug Administration [FDA]
The CHRM1 is a muscarinic receptor. This receptor plays a crucial role in learning and memory processes and has long been identified as a promising therapeutic target for the improvement of cognitive decline in Alzheimer's disease (AD). The CHRM1-CHO cell line stably expressing human muscarinic acetylcholine receptor M1 (CHRM1) can be used for screening agonists and antagonists of interactions between CHRM1 and its ligands. The CHRM1-CHO Calcium Flux Assay is a homogeneous fluorescence-based assay for detecting the intracellular calcium level using FDSS kinetic plate reader system.
Tox21 Assay Protocol Summary:
CHRM1-CHO cells were dispensed at 1000 cells/3uL/well in 1536-well black-clear bottom plates using a Multidrop Dispenser. After the assay plates were incubated at a 37 C/5% CO2 incubator for 18 h, 3 uL of Dye Loading Buffer was transferred to the assay plate by a Flying Reagent Dispenser. The assay plates were incubated at 37 C for 1h. For antagonist mode, 23 nL of compounds dissolved in DMSO, positive controls or DMSO only was transferred to the assay plate by a pin tool. After 5 min incubation at room temperature, 1.5 uL of acetylcholine at 50nM was added to each well. The fluorescence intensity in the plates was measured using FDSS 7000EX kinetic plate reader for 3 min at 1 sec intervals. Each test compound was measured at 15 concentrations in three independent runs.
On the % scale 0 is the no-effect control and ±100 the full control effect; potency means the concentration at half of the fitted maximal effect.

Chain of Muscarinic acetylcholine receptor M1 (Homo sapiens) (P11229 whole entry, looked up): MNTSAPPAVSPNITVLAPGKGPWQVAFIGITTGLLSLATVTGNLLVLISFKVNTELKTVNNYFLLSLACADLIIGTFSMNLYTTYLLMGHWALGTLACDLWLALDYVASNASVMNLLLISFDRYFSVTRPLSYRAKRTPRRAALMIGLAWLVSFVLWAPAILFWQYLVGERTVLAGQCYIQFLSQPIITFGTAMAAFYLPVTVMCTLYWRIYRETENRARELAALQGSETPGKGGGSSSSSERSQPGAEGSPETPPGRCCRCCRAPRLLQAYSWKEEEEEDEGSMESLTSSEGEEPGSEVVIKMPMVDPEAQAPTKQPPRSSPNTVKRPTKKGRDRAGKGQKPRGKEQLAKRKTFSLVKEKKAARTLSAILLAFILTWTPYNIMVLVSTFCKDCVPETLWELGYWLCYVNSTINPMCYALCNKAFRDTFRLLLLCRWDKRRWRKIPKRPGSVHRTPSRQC

| SMILES | activity, negative = inhibition | Potency |
| --- | --- | --- |
| O=C1OC(=O)c2c(Br)c(Br)c(Br)c(Br)c21 | 19% |  |
| CC(C)=CC=O | 5.66% |  |
| O=S(c1cc(Cl)cc(Cl)c1O)c1cc(Cl)cc(Cl)c1O | 13.4% [at 28.3 µM] |  |
| COc1ccc(/C=C/C(=O)c2ccc(OC)cc2OC)cc1 | -2.07% [at 28.3 µM] |  |
| CC(=O)c1ccc[nH]1 | -1.55% |  |
| CC1CCN(CCCC(=O)c2ccc(F)cc2)CC1 | -13% [at 28.3 µM] |  |
| Cc1cc(O)c2ccccc2c1O | 1.82% [at 28.3 µM] |  |
| CC[N+](CC)(CC)CCOc1ccc(/C=C/c2ccccc2)cc1 |  | 1160 nM (active) |
| CCCCCCCCCCl | -0.53% |  |
| c1cnc(N2CCN(Cc3ccc4c(c3)OCO4)CC2)nc1 | -5.37% [at 28.3 µM] |  |
| CCCC(=O)OCCC(C)CCC=C(C)C (stereo not given) | -10.9% |  |
| CC(=O)Oc1ccc2c(c1)CC[C@@H]1[C@@H]2CC[C@]2(C)[C@@H](O)CC[C@@H]12 | -1.77% [at 28.3 µM] |  |
| Cc1ccccc1 | 3.73% |  |
| C=C(C)C1CCC(C)(O)CC1 (stereo not given) | 4.82% |  |
| O=C(Nc1ccc(Oc2ccc(Cl)cc2)c(Cl)c1)c1cc(I)cc(I)c1O | 2.81% [at 28.3 µM] |  |
| O=[N+]([O-])c1cc(C2CCCCC2)c(O)c([N+](=O)[O-])c1 | -33% |  |
| S=C([S-])NCCNC(=S)[S-].[Mn+2] | -0.241% |  |
| CCC(C)[O-].CCC(C)[O-].CCOC(=O)/C=C(/C)[O-].[Al+3] | 5.5% |  |
| O=C(Cl)c1cccc([N+](=O)[O-])c1 | 3.01% |  |
| CCO[Si](CCCS)(OCC)OCC | 3.19% |  |

| SMILES | activity, negative = inhibition | Potency |
| --- | --- | --- |
| CC(=O)OCCC(C)CC(C)(C)C (stereo not given) | 5.31% |  |
| O=C1CCCCCN1SSN1CCCCCC1=O | 0.223% |  |
| CC(CCO)CCCC(C)(C)O (stereo not given) | 22.9% |  |
| CC/C=C\C/C=C\C/C=C\CCCCCCCC(=O)OCC | 27.3% |  |
| O=C(CC(=O)C(F)(F)F)c1ccccc1 | 9.43% |  |
| O=C(O)CCCCCCCCCCCBr | -4.88% |  |
| Cc1cccc(O)c1N | 10.3% |  |
| COc1ccc(S(=O)(=O)N2C(=O)[C@@](c3ccccc3OC)(N3C[C@H](O)C[C@H]3C(=O)N(C)C)c3cc(Cl)ccc32)c(OC)c1 | 1.71% |  |
| O=C(Nc1ccc(S(=O)(=O)N2CCOCC2)cc1)c1cc(Cl)ccc1NS(=O)(=O)c1ccc(Cl)s1 | -1.84% [at 28.3 µM] |  |
| CC[C@@]1(c2ccccc2)NC(=O)N(C)C1=O | 7.69% [at 28.3 µM] |  |
| Sc1nc(S)nc(S)n1 | 14.2% [at 28.3 µM] |  |
| Cc1nc2ccccc2c(=O)o1 | -8.97% |  |
| O=C(Nc1cccc(C(F)(F)F)c1)c1cc(Br)cc(Br)c1O | -5.04% |  |
| CN(C)C(=O)NC1(c2ccccc2)CCN(CCC[C@]2(c3ccc(Cl)c(Cl)c3)CCCN(C(=O)c3ccccc3)C2)CC1 | -18.4% [at 12.6 µM] |  |
| OC1CCCCC1c1ccccc1 (stereo not given) | 11.4% |  |
| Cc1c[nH]c(=S)[nH]c1=O | 2.05% |  |
| CC(C)(C)OC(=O)c1ccc(O)cc1 | -0.963% |  |
| CCCC(=O)OC[C@@H](OC(=O)CCC)[C@@H](OC(=O)CCC)[C@H](Cn1c2nc(=O)[nH]c(=O)c-2nc2cc(C)c(C)cc21)OC(=O)CCC | -12.9% [at 28.3 µM] |  |
| Cc1ccc(OC(=O)CC(C)C)cc1 | 4.36% |  |
| CN1CCN(CCC(=O)N2c3ccccc3Sc3ccc(C(F)(F)F)cc32)CC1 |  | 146 nM (active) |
